An excerpt weighted towards active compounds, which were near 3.5% of everything screened.
FadD28 FP inh: inhibitors of FadD28 bisubstrate probe binding, primary screen, biochemical, fluorescence polarization, single point. Mycobacterium tuberculosis FadD28 fatty-acid-AMP ligase. 360,000 tested, 0.22% active. AID 588549, 2011. inhibition, % at 12.5 µM; in the data active = inhibition above about 8.5%, passing the limit was not always enough; inconclusive = no clear call, values can overlap the other calls
Rv3671c inh: Rv3671c serine protease inhibitors, primary screen, biochemical, fluorescence polarization, M. tuberculosis H37Rv; inhibition, % at 5.96 µM; 320,000 tested, 0.048% active; P9WHR9; in the data active = inhibition above about 38%;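 note: extracellular domain of Rv3671c used as enzyme; 0% = enzyme with DMSO and 100% = no enzyme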
Mtb hypoxia rep: PubChem AID 1159583. 300,000 tested, 0.1% active. M. tuberculosis hypoxia-regulated fluorescent reporter, fluorescence. fluorescence inhibition, % (no concentration beside the values); in the data active = fluorescence inhibition mostly above about 23%, no sharp cut-off; inactive = mostly below about 17%
GDH-TPI counter: GDH-TPI coupling enzyme inhibitors, primary screen, artefact control for M. tuberculosis FBA inhibitor project, biochemical, absorbance, full deck. GDH-TPI coupled enzyme counterscreen, NADH absorbance. inhibition, % at 4.8 µM. 360,000 tested, 1.2% active. AID 588335, 2011; in the data active = inhibition above about 30%;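 note: 0% = DMSO wells and 100% = wells lacking the enzyme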
UGM FP inh: M. tuberculosis UGM enzyme inhibitors, primary screen, biochemical, fluorescence polarization, single point; UDP-galactopyranose mutase (Mycobacterium tuberculosis (strain ATCC 25618 / H37Rv)), …; purified UGM, fluorescence polarization probe displacement; 320,000 tested, 0.06% active; AID 504406, 2011; inhibition, % at 10 µM; in the data active = inhibition above about 10%, passing the limit was not always enough; inconclusive = no clear call, values can overlap the other calls
Mtb FBA inh: Mtb FBA enzyme inhibitors, primary screen, biochemical, fluorescence, strain H37Rv. purified M. tuberculosis FBA, fluorescence read-out. inhibition, % at 1 µM. 360,000 tested, 2.3% active. AID 588726, 2011; in the data active = inhibition above about 27%;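 note: 0% = vehicle and 100% = reference inhibitor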
Target sequence (P9WQA3 whole entry, looked up): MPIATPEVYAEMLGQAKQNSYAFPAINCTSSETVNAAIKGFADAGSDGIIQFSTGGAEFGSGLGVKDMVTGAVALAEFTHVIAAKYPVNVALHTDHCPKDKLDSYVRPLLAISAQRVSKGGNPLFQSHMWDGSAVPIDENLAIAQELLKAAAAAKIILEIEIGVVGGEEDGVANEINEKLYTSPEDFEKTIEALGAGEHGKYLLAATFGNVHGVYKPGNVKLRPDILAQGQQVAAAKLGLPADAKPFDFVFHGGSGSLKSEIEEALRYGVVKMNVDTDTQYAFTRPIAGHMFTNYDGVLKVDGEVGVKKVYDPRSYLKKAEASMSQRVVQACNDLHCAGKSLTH
* = called active by the depositor; ? = inconclusive; / = no result given; + = active, no number.

SMILES	FadD28 FP inh	Rv3671c inh	Mtb hypoxia rep	GDH-TPI counter	UGM FP inh	Mtb FBA inh
CCC1(C)Cc2ccccc2-c2nc(NCCO)n(-c3ccccc3)c(=O)c21 (stereo not given)	-0.8	-1.4	-6.3	13.5	0.6	176.1*
CCOc1ccc2noc3c2c1C(=O)c1ccccc1-3	0.9	-8.4	/	-2.4	20.9*	-5.9
COc1cc(/C=N/NC(=O)c2cccc(N3CCCC3=O)c2)ccc1O	1.3	1.2	/	39.6*	-0.6	0.2
COc1ccccc1C(=O)N=Nc1c(O)[nH]c2ccc([N+](=O)[O-])cc12	-1.4	/	-15.9	18.1	/	-1.2
COc1ccc(/C=C\c2nc(=O)c3ccccc3o2)cc1	-3.0	/	/	25.6	/	2.3
CCCCSC(N)=NN=Cc1cc(C)ccc1O	/	/	7.6	/	/	/
O=C(NN=C1CCCC1)c1sc2ccccc2c1Cl	-4.5	5.5	13.6	0.3	-1.8	-1.9
Clc1cccc(C=NNc2nccs2)c1	/	/	4.3	/	/	/
O=C(NN=C/C=C\c1cccc([N+](=O)[O-])c1)c1cccnc1	/	/	8.0	/	/	/
N=c1c(C(=O)NCc2ccco2)cc2c(=O)n3ccccc3nc2n1Cc1ccccc1	?	5.7	/	15.4	-0.8	162.8*
Cc1cc(/C=C2\SC(=S)NC2=O)cc(C)c1O	0.7	-34.0	9.3	8.0	7.8	-1.9
O=C(NN=Cc1ccc([N+](=O)[O-])o1)c1cccc(S(=O)(=O)N2CCOCC2)c1	/	/	-4.1	/	/	/
O=S(=O)(Nc1ccc(-c2nc3cccnc3s2)cc1)c1cc(F)ccc1F	-3.6	-9.6	/	30.4	1.7	+
O=C(NCc1nc2ccccc2[nH]1)c1ccc(S(=O)(=O)N2CCOCC2)cc1	-2.3	9.6	15.7	8.8	-2.7	1.6
CCOC(=O)C1C2COc3ccccc3C2N2C(=O)N(c3cccc(C)c3)C(=O)[C@]12C (stereo not given in full)	/	/	2.8	/	/	/
CCNC(=S)NN=Cc1ccccc1[N+](=O)[O-]	/	/	-3.7	/	/	/
O=C(C=NO)Nc1ccccc1C(=O)O	/	/	-14.4	/	/	/
COc1ccc(C2=NN(C(=O)CCC(=O)O)C(c3cccs3)C2)cc1 (stereo not given)	-3.2	-0.9	/	4.9	-0.6	6.9
COc1ccc(C2=NN(c3ccc(C(=O)O)cc3)C(c3ccc(OC)c(OC)c3)C2)cc1 (stereo not given)	36.8*	17.4	-5.7	34.9*	-0.2	+
O=C(COC(=O)c1ccc([N+](=O)[O-])o1)NC1CCCC1	-1.2	-11.3	/	1.7	21.4*	-1.9
CN(C)C=Nc1cc(=O)n(Cc2ccccc2)c(=O)n1C	/	/	8.9	/	/	/
CN=Cc1nc(-c2ccccc2)oc1O	2.1	-5.4	/	59.1*	1.6	-1.5
CCOC(=O)CNc1c(-c2ccc(O)cc2)nc2ccc(Cl)cn12	0.1	6.2	11.7	16.2	2.6	4.7
NC1=NCC(Cc2ccccc2)N1CC1CCCCC1 (stereo not given)	/	/	-5.1	/	/	/
COc1ccc2c(c1OC)C(=O)N1N=C(c3ccccc3)CC21 (stereo not given)	-2.0	-1.9	14.3	20.4	-2.3	-2.0
SMILES	FadD28 FP inh	Rv3671c inh	Mtb hypoxia rep	GDH-TPI counter	UGM FP inh	Mtb FBA inh
CCC(=O)Nc1cccc(-c2nnc(-c3cccc(NC(=O)CC)c3)o2)c1	-3.5	-5.7	12.3	3.7	1.3	4.8
CC(=NNC(=O)CNC(=O)c1cccs1)c1ccc(Cl)c(Cl)c1	/	/	6.2	/	/	/
CCOc1ccccc1NC=C1C(=O)OC(C)(C)OC1=O	-5.1	-10.9	0.2	41.1*	0.7	-1.2
COC(CNC(=O)c1ccc(-n2c(=S)[nH]c3ccccc3c2=O)cc1)OC	-1.1	-7.7	17.7	1.2	-0.1	7.4
C/C(=N\Nc1ccc(Cl)c(C(=O)O)c1)c1ccc(N2CCOCC2)cc1	1.9	10.8	/	30.9*	2.7	-2.7
CC(C)CCn1c(N)c(S(=O)(=O)c2cccs2)c2nc3ccccc3nc21	-7.1	-112.6	-13.0	12.1	3.7	116.0*
COc1cc2c(cc1OC)C(c1cc3cc4c(cc3[nH]c1=O)OCO4)N(C(=O)C1CC1)CC2 (stereo not given)	-3.0	4.2	17.0	38.3*	-1.3	11.1
Cc1nn(CC(=O)NN=Cc2cccs2)c(C)c1[N+](=O)[O-]	/	/	-3.5	/	/	/
CCON=C(C)c1c(O)c2ccccc2n(C)c1=O	/	/	4.2	/	/	/
Nc1c(S(=O)(=O)c2cccs2)c2nc3ccccc3nc2n1Cc1ccc2c(c1)OCO2	-7.6	-104.3	8.6	10.2	-3.6	7.3
Cc1cc(N/N=C/c2ccc(O)cc2O)nc(-n2nc(C)cc2C)n1	-0.5	-7.2	/	35.9*	0.0	-0.4
O=c1cc(-c2ccccc2Cl)oc2ccc([N+](=O)[O-])c(O)c12	-2.0	0.1	2.0	9.4	2.3	4.6
Cc1c(O)ccc(C=NNc2nc(-c3cccnc3)nc3ccccc23)c1O	/	/	4.8	/	/	/
O=C(Nc1cccc(C(F)(F)F)c1)/C(=C\c1ccco1)NC(=O)c1cccs1	-2.1	-8.3	2.2	34.6*	2.5	-0.1
CC1(C)CC(=O)C(C=Nc2ccc3c(c2)OCO3)=C(O)C1	-1.6	-5.7	-8.4	54.2*	-0.9	1.1
CCC(=O)Nc1ccc(-c2nnc(-c3ccccc3)o2)cc1	1.3	1.6	/	0.8	-1.2	+
COc1ccc(C2CC(c3ccccc3)=NN2c2ccccc2)c(C(=O)O)c1OC (stereo not given)	-1.2	0.3	3.6	5.4	0.8	197.3*
N#Cc1c(-c2cccc(Br)c2)cc(-c2cccnc2)nc1N	0.2	-47.9	7.9	15.9	3.9	131.2*
COc1cc(C(=O)N/N=C/c2cn(Cc3ccccc3)c3ccccc23)ccc1O	1.4	/	/	37.1*	1.2	-0.7
C/C(C=NNC(=O)CN1CCN(Cc2ccccc2)CC1)=C\c1ccco1	/	/	6.0	/	/	/
O=C(c1coc(=O)c(Br)c1)N1CCCc2ccccc21	4.6	-0.2	-3.0	21.6	-1.4	141.3*
Cn1cncc1C#Cc1ccc2c(=O)c3ccccc3oc2c1	-2.3	-10.6	4.5	41.4*	-1.2	3.1
O=C(COc1ccccc1Br)c1ccc(O)cc1O	-3.8	-5.5	-11.9	44.3*	2.0	-0.6
Clc1ccc2c(c1)[C@H]1OCC[C@H]1[C@@H](c1ccco1)N2	-2.1	5.5	/	5.9	1.0	38.2*
NC(=O)CNC(=O)C1CC2(CC(c3ccccc3)=NO2)CN1C(=O)c1ccc(Br)cc1 (stereo not given)	/	/	7.3	/	/	/
O=C(CCCN1C(=O)/C(=C/c2ccco2)SC1=S)Nc1cccc(C(=O)O)c1	17.9*	-0.2	17.6	6.2	0.2	-1.3
NN=C(c1ccccc1)c1ccccc1	-1.5	0.1	6.0	14.5	-1.7	-0.2

Screening data deposited in PubChem BioAssay by several laboratories.
